# In article PMC7862700, “An all-to-all approach to the identification of sequence-specific readers for epigenetic DNA modifications on cytosine”:
# Assays:
# Assay in all cases: DAPPL (digital affinity profiling via proximity ligation, sequencing); 10 mM Tris-HCl pH 7.5, 50 mM NaCl, 1 mM DTT, 4% glycerol, room temperature, 30 min; GST-TFs on glutathione beads, 16-mer random dsDNA library, 0.1% formaldehyde crosslink after washing; high values mean tight binding
# FLI1 = molecular target: T1, FLI1 (Homo sapiens, UniProt Q01543 1-452); details: protein: recombinant; tags: N-terminal GST; dsDNA, one strand shown
# T1 sequence: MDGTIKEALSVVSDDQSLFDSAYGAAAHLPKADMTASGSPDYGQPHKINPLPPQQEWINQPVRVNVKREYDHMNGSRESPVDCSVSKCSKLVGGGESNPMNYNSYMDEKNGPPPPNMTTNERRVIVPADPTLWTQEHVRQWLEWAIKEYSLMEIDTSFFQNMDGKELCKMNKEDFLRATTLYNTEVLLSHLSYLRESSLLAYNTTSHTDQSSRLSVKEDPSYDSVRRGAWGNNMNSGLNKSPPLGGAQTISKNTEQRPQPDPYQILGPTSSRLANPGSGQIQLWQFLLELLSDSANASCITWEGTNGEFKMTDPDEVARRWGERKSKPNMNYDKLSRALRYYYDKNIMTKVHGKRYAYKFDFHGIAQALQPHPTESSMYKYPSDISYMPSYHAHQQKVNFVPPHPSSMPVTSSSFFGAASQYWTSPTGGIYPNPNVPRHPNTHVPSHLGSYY
# Method in brief: (§1)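 In yeast, human transcription factors were expressed with a GST fusion, then pulled down on glutathione beads and given DNA barcodes. Pooled with a tag-only sample, they were exposed to 200 nmole of a 16-mer random double-stranded DNA library (Tris/NaCl/DTT/glycerol buffer, room temperature, 30 min), washed, crosslinked with 0.1% formaldehyde, proximity-ligated using BsaI/T4 ligase for 1 h at 37 °C, PCR-amplified and read on an Illumina NextSeq500. Each hexamer's frequency of reads for a factor, divided by the matching frequency for the tag-only sample, gives the binding signal.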
# ELK1 = molecular target: T2, ELK1 (Homo sapiens, UniProt P19419 1-428); details: protein: recombinant; tags: N-terminal GST; dsDNA, one strand shown
# T2 sequence: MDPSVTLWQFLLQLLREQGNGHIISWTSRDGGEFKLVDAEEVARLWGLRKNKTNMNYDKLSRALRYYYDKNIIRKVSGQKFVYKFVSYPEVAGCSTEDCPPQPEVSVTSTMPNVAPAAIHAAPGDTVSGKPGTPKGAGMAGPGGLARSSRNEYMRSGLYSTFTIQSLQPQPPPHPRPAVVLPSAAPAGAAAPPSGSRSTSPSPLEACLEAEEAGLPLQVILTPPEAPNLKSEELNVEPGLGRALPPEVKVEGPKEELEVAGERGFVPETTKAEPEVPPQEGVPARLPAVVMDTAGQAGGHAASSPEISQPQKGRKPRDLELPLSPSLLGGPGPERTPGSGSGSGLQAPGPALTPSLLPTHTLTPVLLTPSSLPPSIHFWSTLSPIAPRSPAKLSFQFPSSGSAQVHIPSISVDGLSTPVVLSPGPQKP
# Method in brief: as §1
# GABPA = molecular target: T3, GABPA (Homo sapiens, UniProt Q06546 1-454); details: protein: recombinant; tags: N-terminal GST; dsDNA, one strand shown
# T3 sequence: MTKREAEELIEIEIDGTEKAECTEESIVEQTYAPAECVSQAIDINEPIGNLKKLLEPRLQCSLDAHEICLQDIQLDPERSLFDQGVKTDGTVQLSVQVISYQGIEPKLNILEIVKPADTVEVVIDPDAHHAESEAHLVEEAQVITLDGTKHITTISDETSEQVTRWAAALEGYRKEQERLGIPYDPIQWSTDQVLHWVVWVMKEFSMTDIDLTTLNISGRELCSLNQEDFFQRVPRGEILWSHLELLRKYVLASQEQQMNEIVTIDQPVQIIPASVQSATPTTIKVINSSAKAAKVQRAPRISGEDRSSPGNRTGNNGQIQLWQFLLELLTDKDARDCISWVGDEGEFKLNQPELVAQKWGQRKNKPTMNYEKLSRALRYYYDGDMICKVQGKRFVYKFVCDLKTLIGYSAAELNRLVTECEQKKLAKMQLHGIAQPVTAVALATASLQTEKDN
# Method in brief: as §1
# ERG = molecular target: T4, ERG (Homo sapiens, UniProt P11308 1-479); details: protein: recombinant; tags: N-terminal GST; dsDNA, one strand shown
# T4 sequence: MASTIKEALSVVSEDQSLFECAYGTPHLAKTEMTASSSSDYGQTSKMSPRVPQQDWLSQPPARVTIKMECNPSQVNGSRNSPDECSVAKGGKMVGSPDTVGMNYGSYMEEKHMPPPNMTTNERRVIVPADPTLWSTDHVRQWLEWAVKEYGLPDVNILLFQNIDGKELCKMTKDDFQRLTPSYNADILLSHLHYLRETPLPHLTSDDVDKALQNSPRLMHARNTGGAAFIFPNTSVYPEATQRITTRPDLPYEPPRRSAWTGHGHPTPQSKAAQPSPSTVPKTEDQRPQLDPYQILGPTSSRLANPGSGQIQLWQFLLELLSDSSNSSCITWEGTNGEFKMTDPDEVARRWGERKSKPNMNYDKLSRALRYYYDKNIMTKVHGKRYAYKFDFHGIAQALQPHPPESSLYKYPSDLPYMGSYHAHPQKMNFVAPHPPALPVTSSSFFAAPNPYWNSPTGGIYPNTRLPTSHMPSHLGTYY
# Method in brief: as §1
# ELF1 = ELF1 (Homo sapiens, UniProt P32519 1-619); details: protein: recombinant; tags: N-terminal GST; dsDNA, one strand shown
# Chain of ELF1 (P32519 whole entry): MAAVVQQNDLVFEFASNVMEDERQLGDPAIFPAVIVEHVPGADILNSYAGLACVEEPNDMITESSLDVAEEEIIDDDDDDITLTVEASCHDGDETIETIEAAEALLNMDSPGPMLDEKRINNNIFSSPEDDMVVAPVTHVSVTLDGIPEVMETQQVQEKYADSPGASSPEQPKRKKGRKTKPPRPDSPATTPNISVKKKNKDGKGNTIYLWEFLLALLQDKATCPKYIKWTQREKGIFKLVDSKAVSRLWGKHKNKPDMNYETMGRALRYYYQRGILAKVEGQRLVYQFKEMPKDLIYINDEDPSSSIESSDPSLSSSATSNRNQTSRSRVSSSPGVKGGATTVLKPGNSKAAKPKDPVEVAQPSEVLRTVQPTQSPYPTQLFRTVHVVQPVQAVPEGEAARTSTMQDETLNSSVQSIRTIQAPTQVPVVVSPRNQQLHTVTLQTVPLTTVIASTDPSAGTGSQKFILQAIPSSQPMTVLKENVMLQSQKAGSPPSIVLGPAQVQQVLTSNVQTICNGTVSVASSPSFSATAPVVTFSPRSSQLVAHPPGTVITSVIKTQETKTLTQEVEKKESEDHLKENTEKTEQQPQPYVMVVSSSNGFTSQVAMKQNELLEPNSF
# Method in brief: as §1
# EHF = molecular target: T5, EHF (Homo sapiens, UniProt Q9NZC4 1-300); details: protein: recombinant; tags: N-terminal GST; dsDNA, one strand shown
# T5 sequence: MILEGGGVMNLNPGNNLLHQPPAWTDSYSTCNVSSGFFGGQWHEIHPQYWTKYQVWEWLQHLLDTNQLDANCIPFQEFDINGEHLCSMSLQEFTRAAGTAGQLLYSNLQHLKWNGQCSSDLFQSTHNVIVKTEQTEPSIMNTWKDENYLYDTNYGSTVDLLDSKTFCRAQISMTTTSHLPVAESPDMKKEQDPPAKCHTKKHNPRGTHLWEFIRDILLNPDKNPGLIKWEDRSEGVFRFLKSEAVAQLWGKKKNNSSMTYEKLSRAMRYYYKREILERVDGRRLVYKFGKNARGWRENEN
# Method in brief: as §1
# SPI1 = SPI1 (Homo sapiens, UniProt P17947 1-270); details: protein: recombinant; tags: N-terminal GST; dsDNA, one strand shown
# Method in brief: as §1
# SPIB = SPIB (Homo sapiens, UniProt Q01892 1-262); details: protein: recombinant; tags: N-terminal GST; dsDNA, one strand shown
# Chain of SPIB (Q01892 whole entry): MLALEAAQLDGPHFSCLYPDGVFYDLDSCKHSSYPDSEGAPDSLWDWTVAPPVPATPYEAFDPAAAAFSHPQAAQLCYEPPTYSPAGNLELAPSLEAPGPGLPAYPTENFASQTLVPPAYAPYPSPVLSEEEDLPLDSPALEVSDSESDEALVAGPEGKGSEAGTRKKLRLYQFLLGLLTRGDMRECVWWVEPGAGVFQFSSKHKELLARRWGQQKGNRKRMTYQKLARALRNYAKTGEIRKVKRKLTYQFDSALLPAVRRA
# Method in brief: as §1
# ELK3 = molecular target: T6, ELK3 (Homo sapiens, UniProt P41970 1-407); details: protein: recombinant; tags: N-terminal GST; dsDNA, one strand shown
# T6 sequence: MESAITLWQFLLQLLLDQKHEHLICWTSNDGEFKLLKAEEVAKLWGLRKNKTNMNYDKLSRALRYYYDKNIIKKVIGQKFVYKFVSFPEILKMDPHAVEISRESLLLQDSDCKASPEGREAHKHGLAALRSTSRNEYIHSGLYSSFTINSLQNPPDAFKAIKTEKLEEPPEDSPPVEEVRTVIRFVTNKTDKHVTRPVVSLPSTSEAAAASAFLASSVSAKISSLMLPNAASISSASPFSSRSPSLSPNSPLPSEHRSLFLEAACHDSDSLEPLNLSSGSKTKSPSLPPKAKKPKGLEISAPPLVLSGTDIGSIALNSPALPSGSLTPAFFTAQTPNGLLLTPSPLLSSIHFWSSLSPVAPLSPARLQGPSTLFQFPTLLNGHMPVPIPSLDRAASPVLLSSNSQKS
# Method in brief: as §1
# FEV = molecular target: T7, FEV (Homo sapiens, UniProt Q99581 1-238); details: protein: recombinant; tags: N-terminal GST; dsDNA, one strand shown
# T7 sequence: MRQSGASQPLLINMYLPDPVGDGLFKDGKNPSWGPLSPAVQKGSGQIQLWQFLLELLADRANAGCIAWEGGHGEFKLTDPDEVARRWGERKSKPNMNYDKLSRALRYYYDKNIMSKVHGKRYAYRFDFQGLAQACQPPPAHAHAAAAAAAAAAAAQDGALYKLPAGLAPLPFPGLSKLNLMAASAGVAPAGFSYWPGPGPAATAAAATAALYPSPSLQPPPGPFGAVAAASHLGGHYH
# Method in brief: as §1
# ETV5 = ETV5 (Homo sapiens, UniProt P41161 1-510); details: protein: recombinant; tags: N-terminal GST; dsDNA, one strand shown
# Chain of ETV5 (P41161 whole entry): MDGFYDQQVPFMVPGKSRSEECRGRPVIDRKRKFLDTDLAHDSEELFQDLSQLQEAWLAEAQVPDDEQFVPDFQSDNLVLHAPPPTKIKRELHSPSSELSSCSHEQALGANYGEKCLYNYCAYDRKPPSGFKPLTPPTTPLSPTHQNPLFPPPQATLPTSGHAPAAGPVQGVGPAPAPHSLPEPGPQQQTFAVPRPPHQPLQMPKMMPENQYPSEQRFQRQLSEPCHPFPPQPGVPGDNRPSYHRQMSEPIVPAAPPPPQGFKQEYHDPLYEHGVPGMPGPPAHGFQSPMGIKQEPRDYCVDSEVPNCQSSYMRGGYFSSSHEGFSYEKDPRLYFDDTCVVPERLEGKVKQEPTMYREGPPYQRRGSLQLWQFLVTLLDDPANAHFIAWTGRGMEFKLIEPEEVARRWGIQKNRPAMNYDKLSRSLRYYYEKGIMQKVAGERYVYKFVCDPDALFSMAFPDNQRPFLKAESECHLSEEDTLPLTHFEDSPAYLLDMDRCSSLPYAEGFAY
# Method in brief: as §1
# HSF1 = HSF1 (Homo sapiens, UniProt Q00613 1-529); details: protein: recombinant; tags: N-terminal GST; chain copies: 3; dsDNA, one strand shown
# Chain of HSF1 (Q00613 whole entry): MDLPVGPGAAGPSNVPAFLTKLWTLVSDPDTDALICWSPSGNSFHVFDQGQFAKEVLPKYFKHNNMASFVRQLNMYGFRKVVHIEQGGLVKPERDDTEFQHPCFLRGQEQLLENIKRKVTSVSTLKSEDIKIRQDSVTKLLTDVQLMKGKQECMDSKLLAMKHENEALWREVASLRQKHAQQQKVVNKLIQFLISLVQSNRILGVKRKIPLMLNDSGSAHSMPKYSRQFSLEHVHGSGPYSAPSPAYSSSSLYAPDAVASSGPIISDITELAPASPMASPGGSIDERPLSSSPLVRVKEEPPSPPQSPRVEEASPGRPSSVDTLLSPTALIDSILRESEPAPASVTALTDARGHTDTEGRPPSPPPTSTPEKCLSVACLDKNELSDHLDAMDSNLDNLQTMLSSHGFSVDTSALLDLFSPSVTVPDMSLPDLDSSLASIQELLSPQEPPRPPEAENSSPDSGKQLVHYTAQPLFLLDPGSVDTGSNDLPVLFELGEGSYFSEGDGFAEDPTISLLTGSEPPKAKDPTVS
# Method in brief: as §1
# SPIC = molecular target: T8, SPIC (Homo sapiens, UniProt Q8N5J4 1-248); details: protein: recombinant; tags: N-terminal GST; dsDNA, one strand shown
# T8 sequence: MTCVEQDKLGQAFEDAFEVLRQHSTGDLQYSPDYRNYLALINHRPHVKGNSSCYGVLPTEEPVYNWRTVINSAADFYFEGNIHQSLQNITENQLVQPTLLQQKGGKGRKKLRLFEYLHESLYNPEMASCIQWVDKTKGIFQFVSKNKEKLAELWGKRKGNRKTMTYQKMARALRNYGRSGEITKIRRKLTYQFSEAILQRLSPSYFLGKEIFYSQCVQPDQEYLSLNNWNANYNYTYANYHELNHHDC
# Method in brief: as §1
# ELF4 = ELF4 (Homo sapiens, UniProt Q99607 1-663); details: protein: recombinant; tags: N-terminal GST; dsDNA, one strand shown
# Chain of ELF4 (Q99607 whole entry): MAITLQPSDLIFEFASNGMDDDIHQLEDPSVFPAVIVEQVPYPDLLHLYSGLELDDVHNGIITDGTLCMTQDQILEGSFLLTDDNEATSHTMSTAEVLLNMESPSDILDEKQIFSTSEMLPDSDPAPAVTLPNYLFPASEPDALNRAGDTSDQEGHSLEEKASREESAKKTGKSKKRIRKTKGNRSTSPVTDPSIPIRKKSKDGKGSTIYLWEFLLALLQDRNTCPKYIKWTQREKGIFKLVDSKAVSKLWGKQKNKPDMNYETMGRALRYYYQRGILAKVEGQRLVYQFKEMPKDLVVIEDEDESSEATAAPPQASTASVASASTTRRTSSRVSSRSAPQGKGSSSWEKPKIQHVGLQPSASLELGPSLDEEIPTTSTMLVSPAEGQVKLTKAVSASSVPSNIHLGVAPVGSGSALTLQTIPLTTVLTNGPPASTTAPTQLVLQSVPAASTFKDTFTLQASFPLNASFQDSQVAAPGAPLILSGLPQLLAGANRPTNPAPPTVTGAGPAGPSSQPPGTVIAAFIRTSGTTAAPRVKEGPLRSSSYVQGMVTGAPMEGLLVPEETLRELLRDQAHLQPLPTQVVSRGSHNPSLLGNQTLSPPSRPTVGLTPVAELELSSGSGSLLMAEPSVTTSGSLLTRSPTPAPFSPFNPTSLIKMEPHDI
# Method in brief: as §1
# ELK4 = molecular target: T9, ELK4 (Homo sapiens, UniProt P28324-2 1-405); details: protein: recombinant; tags: N-terminal GST; dsDNA, one strand shown
# T9 sequence: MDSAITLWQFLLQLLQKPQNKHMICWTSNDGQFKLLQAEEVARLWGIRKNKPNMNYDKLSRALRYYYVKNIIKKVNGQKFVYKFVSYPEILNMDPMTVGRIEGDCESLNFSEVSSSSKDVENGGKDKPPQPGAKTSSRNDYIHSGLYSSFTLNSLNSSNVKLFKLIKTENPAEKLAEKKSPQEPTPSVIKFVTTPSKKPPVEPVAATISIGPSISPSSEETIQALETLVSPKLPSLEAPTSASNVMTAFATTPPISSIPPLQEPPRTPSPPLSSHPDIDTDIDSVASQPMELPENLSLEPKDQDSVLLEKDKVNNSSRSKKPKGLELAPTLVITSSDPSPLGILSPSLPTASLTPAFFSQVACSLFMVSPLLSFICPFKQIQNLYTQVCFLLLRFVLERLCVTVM
# Method in brief: as §1
# ETV2 = molecular target: T10, ETV2 (Homo sapiens, UniProt O00321 1-342); details: protein: recombinant; tags: N-terminal GST; dsDNA, one strand shown
# T10 sequence: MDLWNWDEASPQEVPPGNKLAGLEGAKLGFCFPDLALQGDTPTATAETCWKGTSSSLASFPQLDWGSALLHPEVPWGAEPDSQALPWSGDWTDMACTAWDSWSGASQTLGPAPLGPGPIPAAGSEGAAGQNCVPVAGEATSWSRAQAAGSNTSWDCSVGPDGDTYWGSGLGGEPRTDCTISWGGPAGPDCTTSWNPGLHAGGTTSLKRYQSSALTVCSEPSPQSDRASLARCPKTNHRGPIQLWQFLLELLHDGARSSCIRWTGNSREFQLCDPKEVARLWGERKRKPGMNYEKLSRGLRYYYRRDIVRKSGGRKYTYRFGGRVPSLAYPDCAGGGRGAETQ
# Method in brief: as §1
# ELF3 = molecular target: T11, ELF3 (Homo sapiens, UniProt P78545 1-371); details: protein: recombinant; tags: N-terminal GST; dsDNA, one strand shown
# T11 sequence: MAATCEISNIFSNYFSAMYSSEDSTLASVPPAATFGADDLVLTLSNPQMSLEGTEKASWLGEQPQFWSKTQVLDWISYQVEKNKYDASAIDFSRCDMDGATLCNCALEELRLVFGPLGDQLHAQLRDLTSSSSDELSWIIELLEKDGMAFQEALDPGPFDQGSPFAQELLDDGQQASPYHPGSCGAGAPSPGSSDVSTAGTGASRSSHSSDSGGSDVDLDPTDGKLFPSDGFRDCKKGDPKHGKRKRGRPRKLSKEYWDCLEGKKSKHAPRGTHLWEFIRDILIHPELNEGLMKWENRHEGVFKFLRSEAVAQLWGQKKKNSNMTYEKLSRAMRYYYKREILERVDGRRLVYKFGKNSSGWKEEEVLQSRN
# Method in brief: as §1
# ETV1 = ETV1 (Homo sapiens, UniProt P50549 1-477); details: protein: recombinant; tags: N-terminal GST; dsDNA, one strand shown
# Chain of ETV1 (P50549 whole entry): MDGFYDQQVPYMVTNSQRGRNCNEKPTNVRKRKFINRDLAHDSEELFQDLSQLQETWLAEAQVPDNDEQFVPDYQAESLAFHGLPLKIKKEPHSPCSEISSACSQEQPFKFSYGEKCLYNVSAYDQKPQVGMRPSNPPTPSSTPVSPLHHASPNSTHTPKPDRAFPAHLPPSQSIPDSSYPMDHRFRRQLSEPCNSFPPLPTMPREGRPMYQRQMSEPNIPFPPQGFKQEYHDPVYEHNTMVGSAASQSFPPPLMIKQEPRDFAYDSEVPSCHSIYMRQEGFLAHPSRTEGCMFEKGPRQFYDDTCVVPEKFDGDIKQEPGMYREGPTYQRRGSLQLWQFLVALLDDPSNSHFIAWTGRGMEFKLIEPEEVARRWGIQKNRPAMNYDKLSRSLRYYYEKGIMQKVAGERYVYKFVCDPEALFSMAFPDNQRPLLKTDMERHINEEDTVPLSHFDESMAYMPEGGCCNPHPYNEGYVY
# Method in brief: as §1
sequence,measurement,setting,value
ATGGGC,binding signal,FLI1,"1.28 fold enrichment (6-mer frequency, TF over GST control)"
same,binding signal,ELK1,"1.29 fold enrichment (6-mer frequency, TF over GST control)"
same,binding signal,GABPA,"1.3 fold enrichment (6-mer frequency, TF over GST control)"
same,binding signal,ERG,"1.26 fold enrichment (6-mer frequency, TF over GST control)"
same,binding signal,ELF1,"1.27 fold enrichment (6-mer frequency, TF over GST control)"
same,binding signal,EHF,"1.32 fold enrichment (6-mer frequency, TF over GST control)"
same,binding signal,SPI1,"1.35 fold enrichment (6-mer frequency, TF over GST control)"
same,binding signal,SPIB,"1.3 fold enrichment (6-mer frequency, TF over GST control)"
same,binding signal,ELK3,"1.37 fold enrichment (6-mer frequency, TF over GST control)"
same,binding signal,FEV,"1.28 fold enrichment (6-mer frequency, TF over GST control)"
same,binding signal,ETV5,"1.25 fold enrichment (6-mer frequency, TF over GST control)"
same,binding signal,HSF1,"1.03 fold enrichment (6-mer frequency, TF over GST control)"
same,binding signal,SPIC,"1.35 fold enrichment (6-mer frequency, TF over GST control)"
same,binding signal,ELF4,"1.35 fold enrichment (6-mer frequency, TF over GST control)"
same,binding signal,ELK4,"1.49 fold enrichment (6-mer frequency, TF over GST control)"
same,binding signal,ETV2,"1.17 fold enrichment (6-mer frequency, TF over GST control)"
same,binding signal,ELF3,"1.24 fold enrichment (6-mer frequency, TF over GST control)"
same,binding signal,ETV1,"1.19 fold enrichment (6-mer frequency, TF over GST control)"
